Records with an inconclusive call do not appear. Values without a mark were called inactive. Calls of active or inactive are those of the source. Calls come from the whole dose curve; as a rule, active = well fitted inhibition curve with a large enough effect; inconclusive = small, poorly fitted or top-dose-only effect, or effect the other way; inactive = flat fitted curve, though single readings scatter.
Molecular target: Ubiquitin carboxyl-terminal hydrolase 2 (Homo sapiens) (UniProt O75604)
Assay: Confirmation Assay for Inhibitors of Ubiquitin-specific Protease USP2a Using CHOP2 as the Reporter; note: nearly all actives have a fitted effect of over 55% in size;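 for activity change, negative = inhibition: plate controls were DMSO wells for no effect and full inhibition by NEM control for full effect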
Settings: USP2 core, Ub-CHOP2 coupled reporter fluorescence; series mostly up to 38.3 µM; activity change, negative = inhibition: at the top concentration
In short: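 Ub-CHOP2 cleavage coupled to reporter activation was read by fluorescence after 60 min at RT, with 25 nM final Ub-CHOP2 and substrate. Enzyme (10 nM final USP2 core) first sat 30 min with compound; data were normalized to NEM and fitted to concentration-response curves.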
Potency is the fitted concentration of half-maximal effect.

Chain of Ubiquitin carboxyl-terminal hydrolase 2 (Homo sapiens) (O75604 whole entry, looked up): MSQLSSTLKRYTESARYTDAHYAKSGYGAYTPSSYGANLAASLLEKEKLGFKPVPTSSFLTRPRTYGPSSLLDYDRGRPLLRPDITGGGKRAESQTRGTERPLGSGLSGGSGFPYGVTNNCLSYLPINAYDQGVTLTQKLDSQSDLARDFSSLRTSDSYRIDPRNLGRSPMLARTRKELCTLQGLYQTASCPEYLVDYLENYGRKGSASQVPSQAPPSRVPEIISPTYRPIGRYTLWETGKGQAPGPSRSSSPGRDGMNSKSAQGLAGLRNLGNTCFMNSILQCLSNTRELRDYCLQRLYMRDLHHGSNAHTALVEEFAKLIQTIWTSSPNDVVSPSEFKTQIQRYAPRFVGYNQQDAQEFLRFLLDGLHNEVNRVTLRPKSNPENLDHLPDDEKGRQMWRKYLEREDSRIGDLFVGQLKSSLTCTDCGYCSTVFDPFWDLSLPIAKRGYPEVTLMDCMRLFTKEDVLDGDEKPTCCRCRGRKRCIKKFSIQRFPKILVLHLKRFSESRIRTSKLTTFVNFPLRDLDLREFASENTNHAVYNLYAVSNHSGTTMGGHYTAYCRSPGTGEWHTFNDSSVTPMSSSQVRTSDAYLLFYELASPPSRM

SMILES	Potency	activity change, negative = inhibition
CC(=O)c1cccc(NC(=O)C(C)OC(=O)c2cc(=O)[nH]c3ccccc23)c1 (centres undefined)	6.56 µM (active)	–
CCOc1ccc2[nH]c(=O)c(CN(Cc3nnnn3Cc3ccco3)C3CCCCC3)cc2c1	–	-11.1%
CCOC(=O)c1c(-c2ccc(C)o2)csc1NC(=O)COC(=O)c1ccc(NC(N)=O)cc1	–	-4.42%
COc1ccc(-c2noc(CSc3nnc(Cc4ccccc4)n3-c3ccc(Cl)cc3)n2)cc1	–	1.21%
Cc1ccc(C=Nc2ccccc2C(N)=O)cc1	–	0.371%
CCOC(=O)COc1ccccc1/C=N/O	–	-2.24%
O=c1[nH]c(=S)[nH]c2c1C(c1ccc(Br)cc1)c1c([nH]c(=S)[nH]c1=O)O2	9.27 µM (active)	–
CCCCNC(=O)Nc1ccccc1C(=O)NCc1ccco1	–	-4.43%
CC(C)(C)C1CCC2(CC1)Nc1cccc3cccc(c13)N2	–	-4.19%
COC(=O)c1ccc(CSc2ncnc3ccccc23)o1	–	1.14%
CC(C)Oc1ccc(C(=O)Nc2ccc(N3CCCC3)cc2)cc1	–	-1.01%
O=C(CSc1nccc(=O)[nH]1)N1N=C2/C(=C/c3ccco3)CCCC2C1c1ccco1 (centres undefined)	–	-19.1%
Cc1ccc(-c2cc(-c3ccc(C)cc3)[n+](-c3ccc(C(=O)[O-])cc3)c(-c3ccc(C)cc3)c2)cc1	–	-2.45%
CSCCC(NC(=O)c1cc(C(C)(C)C)oc1C)C(=O)O (centres undefined)	–	-0.12%
Cc1ccc2[nH]c(=O)c(COC(=O)c3ccccn3)cc2c1	–	3.32%
CC(C)c1ccc2c(c1)c(SC(C)(C)C)c(CC(C)(C)C(=O)O)n2Cc1ccc(Cl)cc1	6.56 µM (active)	–
O=C(OCC(=O)N1CCCCC1)c1cc2ccccc2cc1O	–	-2.25%
COCc1cc(C)nc(SCC[N+](C)(C)CC(=O)Nc2cccc(C(F)(F)F)c2)c1C#N	–	-13.5%
O=C(CSc1nc(N2CCCCC2)nc(N2CCCCC2)n1)N1CCN(c2ccccc2)CC1	–	0.372%
Cc1ccc(/C=N/NC(=O)c2cc(-c3ccc(C)o3)[nH]n2)cc1	–	-3.8%

SMILES	Potency	activity change, negative = inhibition
Cc1ccc(SCC(=O)Nc2ccc(C(=O)Nc3ccc(O)cc3)cc2)cc1	–	-2.22%
Cc1ccc(S(=O)(=O)N2CCOCC2)cc1NC(=O)CN1C(=O)NC(C)(c2ccc(Cl)cc2Cl)C1=O (centres undefined)	–	4.88%
CC1(C)CC(=O)C2=C(C1)N(Cc1ccco1)C(=O)NC2(C(F)(F)F)C(F)(F)F	–	5.78%
COc1cc(OC)cc(-c2c(C#Cc3ccsc3)c3cc(-c4ccc(OC)c(F)c4)ccc3n2C)c1	–	4.92%
COc1ccccc1C(=O)n1nc(-c2cccnc2)nc1NCc1ccccc1	5.85 µM (active)	–
CC(C)n1c(/C=C/[C@H](O)C[C@H](O)CC(=O)O)c(-c2ccc(F)cc2)c2ccccc21	–	1.97%
CCCCCCCCCCOC(=O)Cn1c(COc2ccc(Cl)cc2)[n+](C)c2ccccc21	18.5 µM (active)	–
Cc1cc(-c2csc(NCc3ccccc3)n2)c(C)n1C	18.5 µM (active)	–
O=C(CSc1nc2ccccc2s1)NCCCN1CCOCC1	–	3.93%
Cc1cc(Cl)ccc1NC(=S)NCCCN1CCCC1=O	–	-2.55%
O=C(O)CP(=O)(c1ccccc1)c1ccccc1	–	0.641%
O=[N+]([O-])c1cc(-c2nnc(Nc3ccccc3)c3ccccc23)ccc1N1CCOCC1	–	4.53%
CC(=O)c1ccc(Nc2ncnc3c2oc2ccccc23)cc1	–	6.35%
O=C(O)c1cccc(-n2cccc2/C=C2/NC(=O)N(c3ccc(Cl)cc3)C2=O)c1	9.27 µM (active)	–
O=C(Nc1cccc(S(=O)(=O)NC2=NCCC2)c1)c1cc(-c2ccco2)nc2ccccc12	16.5 µM (active)	–
O=C(CSc1nc(O)cc(=O)n1-c1ccccc1)NC1CCCCC1	–	1.96%
COc1ccc(CNS(=O)(=O)c2ccc(S(=O)(=O)N3CCCCC3)cc2)cc1	–	-0.642%
CN(C)CCCN1C(=O)C(=O)/C(=C(/O)c2ccncc2)C1c1cccnc1 (centres undefined)	–	-0.824%
Cn1c(=O)c2c(nc(CN3CCN(C(=O)c4ccco4)CC3)n2CCCc2ccccc2)n(C)c1=O	–	1.35%

Reference: PubChem BioAssay AID493168 (National Center for Advancing Translational Sciences (NCATS), 2011)
